PubChem BioAssay (Tox21)
Inconclusive results are not listed. A call without a number means that no potency is given here. Activity calls are given as the source filed them. The call rests on the fitted dose curve.

Test: qHTS assay for small molecule agonists of the p53 signaling pathway - cell viability (AID 651633); further: nearly all actives have a fitted effect of over 30% in size;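 on activity change, negative = cytotoxicity: p53RE-bla HCT reporter cells with a stable beta-lactamase p53 reporter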
Details: p53RE-bla HCT-116 viability, ATP luminescence, 16 h; series mostly up to 83.3 µM
Text: National Center for Advancing Translational Sciences [NCATS]
NIH Chemical Genomics Center [NCGC]
U.S. Environmental Protection Agency [EPA]
National Institutes of Environmental Health Sciences [NIEHS]
National Toxicology Program [NTP]
U.S. Food and Drug Administration [FDA]
p53, a tumor suppressor protein, is activated following cellular insult, including DNA damage and other cellular stresses. The activation of p53 regulates cell fate by inducing DNA repair, cell cycle arrest, apoptosis, or cellular senescence. The activation of p53, therefore, is a good indicator of DNA damage and other cellular stresses. […] The activation of the reporter gene under culture conditions can be detected by fluorescence intensity. This cell line was used to screen the Tox21 compound library in a 1536-well plate format and to identify agonists that activate the p53 signaling pathway.
Tox21 Assay Protocol Summary:
The p53RE-bla cells were dispensed at 4,000 cells/5 ul/well in 1536-well black wall/clear bottom plates using a Multidrop dispenser. After the assay plates were incubated at a 37 C/5% CO2 incubator for 5 hours, 23 nL of compounds dissolved in DMSO, positive controls or DMSO only was transferred to the assay plate by a pin tool. The plates were incubated at 37 C for 16 hours. After 1 uL of LiveBLAzerTM B/G FRET substrate was added using a Flying Reagent Dispenser, the plates were incubated at room temperature for 2 hours, and fluorescence intensity was measured by an Envision plate reader.
For cell viability readout that measures cytotoxicity, 4 ul/well of CellTiter-Glo reagent was added into the assay plates using a Flying Reagent Dispenser. After 30 min incubation at room temperature, the luminescence intensity in the plates was measured using a ViewLux plate reader.
Potency means the concentration at half of the fitted maximal effect.

SMILES	Potency	activity change, negative = cytotoxicity
CCCCCCCCCc1ccc(OCCOCCO)cc1	29.8 µM (active)	–
OCCN1CCN(CCCN2c3ccccc3C=Cc3ccccc32)CC1	inactive	–
CC(C)(CO)[N+](=O)[O-]	inactive	–
CC(COCCO)OCCO (stereo not given)	inactive	–
CN(C)CCCN1c2ccccc2Sc2ccccc21	inactive	–
Nc1ccc(N)c2c1C(=O)c1ccccc1C2=O	inactive	–
CN(C)c1ccc(/C=C/c2ccc([N+](=O)[O-])cc2)cc1	–	-6.1% [at 8.08 µM] (inactive)
COc1ccc(-c2nc3ccc(C4=NNC(=O)CC4C)cc3[nH]2)cc1 (stereo not given)	inactive	–
CCCCCCCC#N	inactive	–
COS(=O)(=O)C(F)(F)F	inactive	–
CC1=CCCC(C)(C)C12CCC(C)O2 (stereo not given)	inactive	–
CCO[Si](CCCCl)(OCC)OCC	inactive	–
O=C1CCC(=O)O1	inactive	–
C/C=C/C=C/CO	inactive	–
OCCNCc1ccccc1	inactive	–
CC(=O)c1ccc2c(c1)N(CCCN(C)C)c1ccccc1S2	inactive	–
CCOc1ccc(N)c([N+](=O)[O-])c1	inactive	–
C#CCN(C)CCCOc1ccc(Cl)cc1Cl	inactive	–
CCCCC(CC)COC(=O)COc1ccc(Cl)cc1Cl (stereo not given)	inactive	–
C[N+](C)(C)CCOC(=O)CCC(=O)OCC[N+](C)(C)C	inactive	–

SMILES	Potency	activity change, negative = cytotoxicity
Cc1cccc(C)c1NC(=O)CN(CC(=O)O)CC(=O)O	inactive	–
O=[N+]([O-])c1cccc(S(=O)(=O)O)c1	inactive	–
C[N+]1(CC2COC(c3ccccc3)(C3CCCCC3)O2)CCCCC1 (stereo not given)	inactive	–
CCOC(=O)NCCOc1ccc(Oc2ccccc2)cc1	inactive	–
CC[N+](C)(CC)CCOC(=O)C(O)(c1ccccc1)C1CCCCC1 (stereo not given)	inactive	–
CC(=O)c1cccc([N+](=O)[O-])c1	inactive	–
CC(=O)[O][Al]	inactive	–
CCC(C)O (stereo not given)	inactive	–
C/C=C/C(=O)CC	–	-24.4% [at 17.9 µM] (inactive)
CCc1c(C(=O)NN2CCCCC2)nn(-c2ccc(Cl)cc2Cl)c1-c1ccc(Br)cc1	13.7 µM (active)	–
CC(C)(O)c1ccc(CNC(=O)c2cccnc2Oc2ccc(F)cc2)cc1	inactive	–
Cc1c(N)cccc1[N+](=O)[O-]	inactive	–
C1CCCNCCC1	inactive	–
CCN(CC)c1ccc2c(-c3ccccc3C(=O)O)c3ccc(=[N+](CC)CC)cc-3oc2c1	inactive	–
O=C(O)c1nc(Cl)c(Cl)c(Cl)c1Cl	inactive	–
O=C1C(O)=C(O)C(=O)C(O)=C1O	inactive	–
O=CC1CC=CCC1 (stereo not given)	inactive	–
COc1ccc(C(=O)c2ccc(OC)cc2O)c(O)c1	inactive	–
CCCn1cnc2c1c(=O)n(CCCCC(C)=O)c(=O)n2C	inactive	–
CNC(=O)CN(CCN(CCN(CC(=O)[O-])CC(=O)NC)CC(=O)[O-])CC(=O)[O-].O.[Gd+3]	inactive	–
